HepG2 viability: HepG2 cytotoxicity, counter-screen for TGF-b inhibitors; 0.76% of 410,000 active; Potency, µM (top dose mostly 46.1 µM), inactives show at the top dose activity change, negative = cytotoxicity, most hits filed as cytotoxic; AID 588856; HepG2 CAGA-GFP viability, ATP luminescence, 18 h
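CellTiter-Glo luminescence gave cytotoxicity after 18 hours at 37 degrees C. The cells were HepG2 CAGA-GFP in 1% FBS DMEM, stimulated with 500 pg/mL TGF-beta after compound addition. %Activity was normalised to no-cell wells (complete cell-killing) and DMSO (no toxicity), and curves were fitted and classified.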
Nrf2 block: Nrf2 pathway inhibition | A549 ARE-Fluc reporter, luciferase luminescence, 18-24 h | Potency, µM (titrated, usually from 46 µM), for the others: top-dose activity change, negative = inhibition, actives largely listed as inhibitors | 2.1% of 360,000 active | AID 504444; also: % is scaled to controls: 0 for no effect and ±100 for the full control effect; nearly all actives have a fitted effect of over 60% in size
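Quantitative HTS in A549 cells stably bearing an antioxidant response element-firefly luciferase construct. Inhibition of Nrf2-driven transcription was scored by luminescence after 18-24 h of compound exposure at 37 °C.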
S2 tox: reduces viability in counter-screen for ATXN expression inhibitors | S2 cells (HEK-293 line with an ATXN2-luciferase reporter) viability, CellTiter-Fluor protease fluorescence, 24 h | Potency, µM (top dose mostly 56.7 µM), hits mostly cytotoxic | 0.49% of 400,000 active | AID 651635; also: nearly all actives have a fitted effect of over 40% in size
A549 tox: A549 cytotoxicity, counter-screen for Nrf2 inhibitors | Potency, µM (series often up to 46 µM), inactives show at the highest dose activity change, negative = cytotoxicity, actives largely listed as inhibitors | 0.16% of 390,000 active | A549 ARE-Fluc cells, CellTiter-Fluor viability, 18-24 h; also: % is scaled to controls: 0 for no effect and ±100 for the full control effect
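Cytotoxicity counterscreen: CellTiter-Fluor fluorescence was measured in A549 ARE_Fluc cells after 18-24 h of compound exposure in a concentration series. The subsequent BugLite luminescent read reports ARE-luciferase activity.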
ATXN2 expr inh: reduces ATXN2 reporter expression in HEK-293 cells; HEK-293 ATXN2-luciferase reporter, luminescence, 24 h; Potency, µM (doses to about 57 µM), without a hit: at the top dose activity change, negative = inhibition, hits mostly inhibitors; 0.72% of 360,000 active; also: % is scaled to controls: 0 for no effect and ±100 for the full control effect; nearly all actives have a fitted effect of over 55% in size
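qHTS (up to 57 uM final) was run with 24 h compound exposure of reporter cells at 37 °C. Each well was multiplexed: SteadyGlo luminescence measured ATXN2-luciferase expression after a fluorogenic Gly-Phe-AFC viability readout (25 uM final).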
TGFb SMAD3 inh: blocks TGF-b signaling | AID 588855 | Potency, µM (titrated, usually from 46.1 µM), for the others: at the top dose activity, negative = inhibition, most hits filed as inhibitors | HepG2 CAGA-GFP TGF-b/SMAD3 reporter, GFP fluorescence, 18 h; TGF-beta stimulated, 500 pg/mL final | 1.2% of 410,000 active; also: % is scaled to controls: 0 for no effect and ±100 for the full control effect; nearly all actives have a fitted effect of over 65% in size
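HEPG2 CAGA-GFP reporter cells (1000/well, DMEM with 1% FBS) received compounds, then recombinant TGF-beta at 500 pg/mL final for 18 hours at 37 degrees C. Per-cell GFP summed per well was normalised to unstimulated and stimulated DMSO controls before curve fitting.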
* marks the source's active call; other numbers are inactive results; i = inactive; ? = inconclusive; . = not tested or not shown; ! = not confirmed by another sample. Only some compounds are listed: those with a hit (about 3.8% of all), similar ones and a draw of the others. Calls follow the shape of the dose curve; as a rule, active = well fitted curve in the direction sought with a large enough effect; inconclusive = small, poorly fitted or top-dose-only effect, or another doubt; inactive = no such curve, though single readings can be large; an effect the other way counts as inactive or inconclusive. Potency is read from the fitted curve at half-maximal effect.

SMILES	HepG2 viability	Nrf2 block	S2 tox	A549 tox	ATXN2 expr inh	TGFb SMAD3 inh
COc1ccc(-c2cnc(SCC(=O)Nc3nc(C(C)(C)C)cs3)n2Cc2ccco2)cc1	-11%	21µM*	i	-15%	-13%	?
O=C1c2ccccc2C(=O)N1CC1CO1 (stereo unspecified)	1%	4%	i	6%	11%	0%
O=C(CN1C(=O)COc2ccc(S(=O)(=O)NC3CCCC3)cc21)Nc1ccc(F)c(Cl)c1	-49%	?	?	-14%	-3%	13µM*
CCCCCSc1nc2sc3c(c2c(=O)n1-c1ccccc1)CCN(C(C)=O)C3	-21%	-16%	i	-1%	1%	?
COc1ccc(/C=N/NC(=O)c2cccc(NC(C)=O)c2)c(OC)c1	-19%	5%	i	7%	-14%	1%
CCN(Cc1ccccc1)Cc1c(O)ccc2c(=O)c(-c3ccccc3Cl)coc12	-3%	-9%	i	3%	2%	7%
C=C1C(=O)[C@]23C[C@H]1CCC2[C@@]1(C)C(C[C@@H]3O)[C@](C)(C(=O)OC)CC[C@@H]1OC(C)=O (stereo partly specified)	5.6µM*	.	2.8µM*	.	2.5µM*	1µM*
Nc1cc(S(=O)(=O)Nc2ccc(Br)cc2)ccc1Cl	11µM*	?	i	?	1%	?
O=C(NN1C(=O)/C(=C/c2ccc(O)c([N+](=O)[O-])c2)SC1=S)c1ccccc1Cl	-10%	?	?	3.7µM*	-3%	?
O=S(=O)(c1cccc2cnccc12)N1CCCNCC1	-24%	-18%	i	1%	25µM*!	8%
CC1CN(C2=NC(=O)/C(=C/c3ccncc3)S2)CC(C)O1 (stereo unspecified)	-15%	-1%	i	-5%	3%	16%
O=C(Nc1ccc(NC(=O)c2cccs2)cc1)c1cccs1	0%	-15%	i	-23%	0%	21%
COc1ccc(/C=C(/C(=O)c2cccs2)N2C=CC=CC2=C(C#N)C#N)cc1	11µM*	13%	?	-3%	.	?
Cc1cccc(OCc2n(CC(=O)OC3CC(C)CCC3C(C)C)c3ccccc3[n+]2C)c1 (stereo unspecified)	20µM*	-12%	.	-13%	?	16µM*
COc1ccc(-c2cnc(C)o2)cc1S(=O)(=O)Nc1ccc(C)c(F)c1	-6%	.	?	-18%	-11%	?
CC1(c2ccccc2)CC(C)(C)N2C(=O)C3(C(C#N)=C(N)Oc4cc(O)ccc43)c3cccc1c32 (stereo unspecified)	-100%	21µM*	?	?	?	?
C[C@]12CC[C@H](O)CC1=CCC1C2CC[C@@]2(C)C1CC[C@@H]2NC(=O)[C@@H](N)Cc1cnc[nH]1 (stereo partly specified)	3%	3%	i	-9%	-24%	-1%
O=C(Nc1nncs1)c1cccc(S(=O)(=O)N2CCc3ccccc32)c1	-20%	?	i	-10%	-19%	-2%
COc1cccc(C(=O)NCCc2csc(-c3ccc(Cl)cc3)n2)c1	-28%	.	?	23%	?	13µM*
O=C1/C(=C/c2ccc(O)c([N+](=O)[O-])c2)SC(=S)N1Cc1ccccc1	-20%	-8%	?	-30%	-21%	-11%
CC(C)c1ccc(NC(=O)C[n+]2ccn(C3=C([O-])c4ccccc4C3=O)c2)cc1	-3%	-9%	i	5%	1%	-9%
Cc1nc(Nc2cnc(/C=C/c3cc(C(=O)Nc4cccc(C(F)(F)F)c4)ccc3C)cn2)cc(N2CCNCC2)n1	-106%	?	i	-17%	16µM*	?
Cn1nccc1NC(=O)Nc1cccc(Cl)c1Cl	-13%	16µM*	i	-1%	-19%	-25%
CCOC(=O)c1cc(-c2ccccc2)nn1-c1ccccn1	8%	17%	i	-9%	0%	3%
COc1cccc2sc3cc(C#CC4(O)CCCCC4)ccc3c(=O)c12	7.1µM*	?	?	-13%	?	7.1µM*
SMILES	HepG2 viability	Nrf2 block	S2 tox	A549 tox	ATXN2 expr inh	TGFb SMAD3 inh
CN(CC(=O)Nc1cccc(S(=O)(=O)NC2=NCCCCC2)c1)Cc1ccc(C(C)(C)C)cc1	-31%	-23%	i	-18%	?	?
COC(=O)c1c(SCc2ccc(C#N)cc2)nc(=O)[nH]c1C	-12%	-22%	i	-2%	-5%	5%
Nc1c(C(=O)Nc2ccccc2)c2nc3ccccc3nc2n1CCCN1CCOCC1	14µM*	?	i	3%	?	?
CC(C)NC(=O)Cn1c(SCC(=O)NC2CCCC2)nc2ccccc21	-2%	7%	i	-6%	1%	-15%
Cc1cc(C)c(NC(=O)C(=O)NCC(c2cccnc2)N2CCN(Cc3ccccc3)CC2)c(C)c1 (stereo unspecified)	-14%	-13%	i	3%	-5%	0%
CCCCOc1cccc(C(=O)Nc2cccc(-c3nc4ncccc4o3)c2C)c1	-39%	16µM*	?	-4%	?	?
CCc1cc2c(-c3ccccc3)cc(=O)oc2cc1OC(C)C(C)=O (stereo unspecified)	-20%	6.5µM*	i	0%	?	?
CCOC(=O)C1=C(c2ccccc2)NC(N)=NC1c1ccc(OCc2ccc(C(=O)OC)cc2)cc1 (stereo unspecified)	-53%	-5%	28µM*	1%	25µM*	?
CN(C)c1ccc(NC(=O)CCN2CCN(c3ccccn3)CC2)cc1	-16%	-21%	i	0%	.	11%
Cc1nn(-c2ccccc2)c(Cl)c1C(=O)N1CCN(c2ncnc3c2cnn3-c2ccccc2)CC1	-11%	21µM*	.	?	18µM*	?
F[B-](F)(F)c1cncc2ccccc12	-7%	2%	i	3%	-5%	1%
O=C(Nc1cc(Cl)cc(Cl)c1)c1ccc(Cn2c(=O)[nH]c3ccsc3c2=O)cc1	-37%	?	19µM*	-5%	-24%	?
O=C(CN1CCN(c2cccc(C(F)(F)F)c2)CC1)N(C1CCCC1)C1CCS(=O)(=O)C1 (stereo unspecified)	-9%	-3%	i	-3%	10%	-21%
COCCn1c(SCc2csc(-c3ccccc3)n2)nc2ccccc21	-44%	21µM*	i	-22%	-17%	-13%
COc1cccc(/C=C2\SC(=S)N(CCCC(=O)Nc3ccc(C(=O)O)cc3)C2=O)c1	-18%	-19%	i	-7%	3%	-1%
COc1cc(NC(=O)CSCC(=O)Nc2cc(OC)cc(OC)c2)cc(OC)c1	-3%	-2%	i	0%	-3%	-1%
CN(C)S(=O)(=O)c1ccc(N2CCCC2)c(C(=O)NCC(=O)Nc2ccc(F)c(F)c2)c1	4%	3%	i	1%	11%	-10%
Cc1ccc(N=C2S/C(=C\c3cn(CC(=O)O)c4ccccc34)C(=O)N2C)cc1	15%	5%	i	-16%	-10%	3%
COc1ccc(N2CC(NC(=O)C3CC3)CC2=O)cc1OC (stereo unspecified)	-17%	.	i	3%	1%	-9%

Screening data from PubChem BioAssay.
